Measured values published in PubChem BioAssay (EPA / NIEHS).
Results filed as inconclusive are left out. Calls of active or inactive are those of the source. Rule for the calls, unless noted: active = hit-call score of the fitted dose curve at least 0.9, where 1 is the maximum; inactive = score below 0.9.

Key:
[1] = ATG_PBREM_CIS: Attagene CIS-FACTORIAL HepG2 Assay for human Phenobarbital-responsive Enhancer Module (PBREM) (AID 2282955); conditions: HepG2 PBREM cis-reporter, Attagene multiplexed transcription; actives raise or lower the signal
Method in brief: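 Multiplexed cis-reporter readout in human hepatoma HepG2 cells; PBREM-regulated transcript quantified after 24 h exposure by fluorescent RT-PCR fragment analysis. Signal changes up or down fitted relative to DMSO.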

[2] = target: Paired box protein Pax-6 (Homo sapiens) (UniProt P26367); assay: ATG_Pax6_CIS: Attagene CIS-FACTORIAL HepG2 Assay for human Paired Box 6 (PAX6) (AID 2282956); conditions: HepG2 CIS-FACTORIAL PAX6 reporter transcription, RNA readout; actives raise or lower the signal
Method in brief: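 Fluorescent RT-PCR products separated by capillary electrophoresis report PAX6-linked promoter mRNA in HepG2 cells 24 h post-dose. Curves fitted bidirectionally, DMSO as negative control.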

[3] = ATG_PXRE_CIS: Attagene CIS-FACTORIAL HepG2 Assay for human Pregnane X Receptor Element (PXRE) (AID 2282957); conditions: HepG2 Attagene CIS-FACTORIAL PXRE reporter, mRNA; actives raise or lower the signal
Method in brief: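 Using HepG2 transfected with multiple reporter transcription units, endogenous factor-driven transcription was scored as reporter mRNA after 24 h exposure.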

[4] = ATG_PPRE_CIS: Attagene CIS-FACTORIAL HepG2 Assay for human Peroxisome Proliferator-activated Response Element (PPRE) (AID 2282958); conditions: HepG2 PPRE cis-element reporter, Attagene transcription factor profiling; actives raise or lower the signal
Method in brief: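 DMSO served as negative control and baseline for bidirectional curve fitting. Signal came from PPRE-regulated reporter mRNA in HepG2 cells, measured 24 h post-dosing by RT-PCR, 6-FAM primer extension and capillary electrophoresis.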

[5] = ATG_RORE_CIS: Attagene CIS-FACTORIAL HepG2 Assay for human RAR-related Orphan Receptor Element (RORE) (AID 2282959); conditions: HepG2 Attagene cis-factorial RORE reporter, mRNA; actives raise or lower the signal
Method in brief: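 Transfect HepG2 with MRTUs; treat 24 h; extract RNA; RT with oligo(dT); PCR with reporter-specific primers; 6-FAM primer extension; HpaI digest 2 h at 37 C; capillary electrophoresis. Fit vs DMSO, bidirectional.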

[6] = ATG_Sox_CIS: Attagene CIS-FACTORIAL HepG2 Assay for human SRY-box transcription factor (SOX) (AID 2282960); conditions: HepG2 Attagene cis-factorial SOX reporter, mRNA; actives raise or lower the signal
Method in brief: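 Fluorescence-labelled cDNA fragments from reporter transcripts, sized by CE, give the signal. Cells: HepG2, transiently transfected with cis-regulated reporter units. Exposure 24 h; DMSO negative control; bidirectional curve fitting.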

[7] = target: Transcription factor Sp1 (Homo sapiens) (UniProt P08047); assay: ATG_Sp1_CIS: Attagene CIS-FACTORIAL HepG2 Assay for human Specificity Protein 1 (Sp1) (AID 2282961); conditions: HepG2 Sp1 cis-reporter transcription, actives raise or lower the signal
Method in brief: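 Chemicals are dosed onto HepG2 cells transfected with multiple cis-promoter reporter constructs, and after 24 h reporter RNA is reverse-transcribed, PCR-amplified and resolved by capillary electrophoresis for fluorescence quantitation; activity is scored up or down against DMSO.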

[8] = ATG_SREBP_CIS: Attagene CIS-FACTORIAL HepG2 Assay for human Sterol Regulatory Element Binding (SREBP) (AID 2282962); conditions: HepG2 Attagene cis-factorial SREBP reporter, mRNA; actives raise or lower the signal
Method in brief: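 Endogenous factor activity is measured in HepG2 through multiplexed reporter units under cis-element control. Following a 24 h incubation, reporter transcripts are reverse-transcribed, PCR-amplified and sized by capillary electrophoresis; activity is fitted in both directions relative to DMSO.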

[9] = target: Signal transducer and activator of transcription 3 (Homo sapiens) (UniProt P40763); assay: ATG_STAT3_CIS: Attagene CIS-FACTORIAL HepG2 Assay for human Signal Transducer and Activator of Transcription 3 (STAT3) (AID 2282963); conditions: HepG2, Attagene cis-factorial STAT3 reporter transcription; actives raise or lower the signal
Method in brief: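 HepG2, MRTU-transfected, 24 h dosing. RNA → RT → PCR → FAM label → HpaI → CE. Bidirectional fit vs DMSO.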

[10] = ATG_TA_CIS: Attagene CIS-FACTORIAL HepG2 Assay for human TA Basal Promoter (AID 2282964); conditions: HepG2 Attagene CIS-factorial TA basal promoter reporter; actives raise or lower the signal
Method in brief: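 Cis-factorial format in HepG2: reporters report endogenous factors, not chimeric Gal4 fusions. After 24 h treatment, reporter transcripts were measured by RT-PCR-capillary electrophoresis fluorescence, analysed bidirectionally versus DMSO.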

[11] = ATG_TCF_b_cat_CIS: Attagene CIS-FACTORIAL HepG2 Assay for human T-Cell-Factor with beta-catenin (TCF/b-cat) (AID 2282965); conditions: HepG2 TCF/beta-catenin cis-reporter transcription, actives raise or lower the signal
Method in brief: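 Using capillary electrophoresis as the read-out, labelled reporter cDNA fragments from transiently transfected HepG2 were sized and quantified. Exposure lasted 24 hours; activity in either direction was referenced to DMSO.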

[12] = ATG_TAL_CIS: Attagene CIS-FACTORIAL HepG2 Assay for human TAL Basal Promoter (AID 2282966); conditions: HepG2 Attagene cis-factorial TAL promoter reporter; actives raise or lower the signal;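 note: background control endpoint measuring basal TAL promoter reporter mRNA not a specific factor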
Method in brief: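 After 24 hours of chemical exposure, transfected HepG2 cells yielded RNA that was converted to 6-FAM-labelled, HpaI-digested reporter fragments for capillary electrophoresis. Values derive from bidirectional fitting against DMSO controls.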

[13] = ATG_TGFb_CIS: Attagene CIS-FACTORIAL HepG2 Assay for human Transforming Growth Factor (TGF) (AID 2282967); conditions: HepG2 Attagene CIS TGFb reporter, mRNA transcription; actives raise or lower the signal
Method in brief: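 Multiplexed cis-reporter HepG2 system, 24 h treatment; mRNA induction read by fluorescence after RT-PCR and CE; DMSO negative control, bidirectional curve fitting.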

[14] = ATG_VDRE_CIS: Attagene CIS-FACTORIAL HepG2 Assay for human Vitamin D Receptor Element (VDRE) (AID 2282968); conditions: HepG2 VDRE cis-reporter transcription, actives raise or lower the signal
Method in brief: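 Steps: transfect HepG2 with multiple reporter transcription units; dose chemicals 24 h; isolate RNA; RT-PCR; label with 6-FAM primer extension; HpaI digest; capillary electrophoresis. Curves fitted both directions against DMSO.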

[15] = target: Estrogen receptor (Homo sapiens) (UniProt P03372); assay: ATG_ERa_TRANS: Attagene TRANS-FACTORIAL HepG2 Assay for human Estrogen Receptor alpha (ERa) (AID 2282970; active = hit-call score of the fitted dose curve at least 0.9, where 1 is the maximum); conditions: HepG2 Attagene TRANS ERa GAL4 reporter, mRNA
Method in brief: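 Liver-derived HepG2 cells expressing chimeric nuclear receptor-Gal4 proteins from transient transfection were exposed for 24 hours. Gain of reporter mRNA signal versus DMSO, read by capillary electrophoresis of FAM-labelled PCR products, was recorded.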

[16] = target: Steroid hormone receptor ERR1 (Homo sapiens) (UniProt P11474); assay: ATG_ERRa_TRANS: Attagene TRANS-FACTORIAL HepG2 Assay for human Estrogen-Related Receptor alpha (ERRa) (AID 2282971; active = hit-call score of the fitted dose curve at least 0.9, where 1 is the maximum); conditions: HepG2 Attagene TRANS reporter, ERRa transactivation
Method in brief: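 Reporter transcript induction was quantified by RT-PCR and capillary electrophoresis of FAM-labelled, HpaI-cut products after 24 h treatment of HepG2 cells carrying transiently transfected GAL4-UAS reporter units and an exogenous ERRa-Gal4 fusion; activity scored as increase over DMSO.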

[17] = target: X-box-binding protein 1 (Homo sapiens) (UniProt P17861); assay: ATG_Xbp1_CIS: Attagene CIS-FACTORIAL HepG2 Assay for human X-box Binding Protein 1 (XBP1) (AID 2282972); conditions: HepG2 XBP1 cis-element reporter, Attagene multiplex; actives raise or lower the signal
Method in brief: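 Multiplexed cis-reporter readout in transfected HepG2 liver cells. Exposure lasted 24 hours. Activity in either direction was fitted against DMSO as negative control and baseline.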

[18] = ATG_M_19_TRANS: Attagene TRANS-FACTORIAL HepG2 Assay for M19 Transcription Factor (Internal Marker) (AID 2282974; active = hit-call score of the fitted dose curve at least 0.9, where 1 is the maximum); conditions: HepG2 Attagene TRANS-FACTORIAL M19 internal marker reporter
Method in brief: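 Multiplexed TRANS format: HepG2 liver cells bearing transient GAL4-UAS reporter units, chemical treatment 24 h, reporter transcripts quantified by RT-PCR plus capillary electrophoresis. DMSO defines baseline.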

[19] = ATG_GAL4_TRANS: Attagene TRANS-FACTORIAL HepG2 Assay for GAL4 (Internal Marker) (AID 2282976; active = hit-call score of the fitted dose curve at least 0.9, where 1 is the maximum); conditions: HepG2 Attagene TRANS GAL4 internal marker reporter
Method in brief: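 First, HepG2 cells were transfected with reporter units under GAL4-UAS control. Next, they were treated with chemical for 24 h. Finally, RNA was reverse-transcribed, PCR-amplified, FAM-labelled and resolved by capillary electrophoresis, with induction scored against DMSO.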

[20] = target: Nuclear receptor subfamily 1 group I member 3 (Homo sapiens) (UniProt Q14994); assay: ATG_CAR_TRANS: Attagene TRANS-FACTORIAL HepG2 Assay for human Constitutive Androstane Receptor (CAR) (AID 2282969; active = hit-call score of the fitted dose curve at least 0.9, where 1 is the maximum;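 note: activators raise reporter mRNA above DMSO so AC50 marks induction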); conditions: HepG2 Attagene TRANS-FACTORIAL CAR reporter
Method in brief: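 Steps: transient transfection of HepG2 with multiple GAL4-UAS reporter units; 24 h compound incubation; RNA isolation, RT-PCR, 6-FAM primer extension, HpaI digest; capillary electrophoresis. Gain-of-signal relative to DMSO negative control.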

Chain of Nuclear receptor subfamily 1 group I member 3 (Homo sapiens) (Q14994 whole entry, looked up, the tested form may be a part): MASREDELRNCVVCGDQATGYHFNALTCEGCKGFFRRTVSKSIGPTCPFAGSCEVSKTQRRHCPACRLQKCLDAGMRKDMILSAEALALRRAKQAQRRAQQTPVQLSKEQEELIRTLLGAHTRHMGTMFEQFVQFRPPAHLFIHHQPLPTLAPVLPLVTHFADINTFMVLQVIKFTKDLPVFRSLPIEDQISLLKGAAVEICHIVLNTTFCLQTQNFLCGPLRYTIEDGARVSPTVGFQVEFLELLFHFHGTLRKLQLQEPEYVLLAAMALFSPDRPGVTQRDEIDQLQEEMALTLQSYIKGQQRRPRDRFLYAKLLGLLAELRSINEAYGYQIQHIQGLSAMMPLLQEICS
Chain of X-box-binding protein 1 (Homo sapiens) (P17861 whole entry, looked up): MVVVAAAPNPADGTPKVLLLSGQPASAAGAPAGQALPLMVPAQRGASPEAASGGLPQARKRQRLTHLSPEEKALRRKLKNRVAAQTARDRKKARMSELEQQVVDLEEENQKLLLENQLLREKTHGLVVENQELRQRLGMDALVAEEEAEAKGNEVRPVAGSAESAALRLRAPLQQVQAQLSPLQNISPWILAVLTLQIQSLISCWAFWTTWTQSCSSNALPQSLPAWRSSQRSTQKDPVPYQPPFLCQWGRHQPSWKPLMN
Chain of Estrogen receptor (Homo sapiens) (P03372 whole entry, looked up, the tested form may be a part): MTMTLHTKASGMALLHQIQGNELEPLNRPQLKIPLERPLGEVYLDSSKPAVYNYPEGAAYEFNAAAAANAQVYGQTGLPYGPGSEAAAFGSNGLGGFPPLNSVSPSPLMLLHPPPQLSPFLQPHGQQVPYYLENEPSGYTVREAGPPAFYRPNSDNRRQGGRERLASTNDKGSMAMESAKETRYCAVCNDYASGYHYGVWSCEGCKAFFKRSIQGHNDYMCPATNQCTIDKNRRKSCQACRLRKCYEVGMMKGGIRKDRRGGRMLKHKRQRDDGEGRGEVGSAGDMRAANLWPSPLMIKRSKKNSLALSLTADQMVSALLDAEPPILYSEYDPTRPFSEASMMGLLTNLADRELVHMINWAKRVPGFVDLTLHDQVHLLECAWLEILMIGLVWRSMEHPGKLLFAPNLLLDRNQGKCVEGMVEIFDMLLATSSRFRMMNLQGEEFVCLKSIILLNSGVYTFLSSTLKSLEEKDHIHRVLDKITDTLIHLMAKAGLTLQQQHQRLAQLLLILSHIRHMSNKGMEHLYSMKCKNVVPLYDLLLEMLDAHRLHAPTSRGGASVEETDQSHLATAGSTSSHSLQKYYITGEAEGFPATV
Chain of Signal transducer and activator of transcription 3 (Homo sapiens) (P40763 whole entry, looked up): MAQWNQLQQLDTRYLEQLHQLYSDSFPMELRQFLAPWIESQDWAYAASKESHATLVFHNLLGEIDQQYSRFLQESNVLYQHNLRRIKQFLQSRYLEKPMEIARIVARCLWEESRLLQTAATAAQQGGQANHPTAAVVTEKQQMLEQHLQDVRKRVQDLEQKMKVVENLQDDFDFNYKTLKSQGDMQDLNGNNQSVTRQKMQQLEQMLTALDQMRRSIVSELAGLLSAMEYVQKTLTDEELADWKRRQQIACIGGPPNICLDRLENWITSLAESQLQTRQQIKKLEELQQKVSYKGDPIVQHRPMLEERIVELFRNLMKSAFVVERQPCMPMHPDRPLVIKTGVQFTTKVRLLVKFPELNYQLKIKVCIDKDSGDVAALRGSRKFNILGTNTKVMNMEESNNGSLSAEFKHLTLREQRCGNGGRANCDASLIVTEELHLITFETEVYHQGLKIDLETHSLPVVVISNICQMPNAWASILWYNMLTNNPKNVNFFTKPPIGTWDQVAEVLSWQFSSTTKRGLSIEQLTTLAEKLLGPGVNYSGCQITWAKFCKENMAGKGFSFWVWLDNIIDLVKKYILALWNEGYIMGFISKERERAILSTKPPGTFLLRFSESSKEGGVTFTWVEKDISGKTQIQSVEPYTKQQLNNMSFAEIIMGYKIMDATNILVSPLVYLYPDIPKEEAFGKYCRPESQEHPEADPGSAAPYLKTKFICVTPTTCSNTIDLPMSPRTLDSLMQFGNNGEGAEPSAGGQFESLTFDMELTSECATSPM
Chain of Paired box protein Pax-6 (Homo sapiens) (P26367 whole entry, looked up): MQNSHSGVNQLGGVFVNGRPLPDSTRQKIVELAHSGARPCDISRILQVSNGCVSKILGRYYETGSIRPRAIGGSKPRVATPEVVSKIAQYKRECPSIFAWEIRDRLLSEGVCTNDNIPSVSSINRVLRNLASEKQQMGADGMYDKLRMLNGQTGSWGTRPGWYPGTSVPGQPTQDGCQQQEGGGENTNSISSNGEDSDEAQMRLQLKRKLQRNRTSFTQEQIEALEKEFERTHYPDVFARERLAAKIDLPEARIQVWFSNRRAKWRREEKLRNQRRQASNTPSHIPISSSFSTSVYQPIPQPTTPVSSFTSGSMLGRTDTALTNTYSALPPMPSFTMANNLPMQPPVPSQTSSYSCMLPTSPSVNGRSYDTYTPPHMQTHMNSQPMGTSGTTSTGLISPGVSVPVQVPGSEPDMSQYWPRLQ
Chain of Transcription factor Sp1 (Homo sapiens) (P08047 whole entry, looked up): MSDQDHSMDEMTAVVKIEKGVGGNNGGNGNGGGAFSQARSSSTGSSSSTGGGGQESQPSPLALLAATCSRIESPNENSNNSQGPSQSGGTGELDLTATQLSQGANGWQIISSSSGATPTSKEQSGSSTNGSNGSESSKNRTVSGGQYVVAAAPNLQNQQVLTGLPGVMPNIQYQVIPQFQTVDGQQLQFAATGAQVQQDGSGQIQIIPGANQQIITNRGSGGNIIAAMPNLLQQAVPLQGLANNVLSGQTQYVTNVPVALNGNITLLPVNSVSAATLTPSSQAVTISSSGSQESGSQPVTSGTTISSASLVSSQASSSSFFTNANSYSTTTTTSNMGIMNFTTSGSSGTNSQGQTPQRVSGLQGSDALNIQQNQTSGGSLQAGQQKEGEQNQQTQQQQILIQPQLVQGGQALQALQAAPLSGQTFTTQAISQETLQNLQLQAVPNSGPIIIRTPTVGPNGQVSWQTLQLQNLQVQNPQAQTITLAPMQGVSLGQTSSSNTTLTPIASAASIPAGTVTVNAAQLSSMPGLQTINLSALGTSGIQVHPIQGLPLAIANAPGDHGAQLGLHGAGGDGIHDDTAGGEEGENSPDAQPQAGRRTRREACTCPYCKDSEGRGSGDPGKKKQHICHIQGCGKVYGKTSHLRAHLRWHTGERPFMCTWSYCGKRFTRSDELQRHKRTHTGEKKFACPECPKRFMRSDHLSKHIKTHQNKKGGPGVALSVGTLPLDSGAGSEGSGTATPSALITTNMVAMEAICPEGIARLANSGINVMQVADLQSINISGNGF
Chain of Steroid hormone receptor ERR1 (Homo sapiens) (P11474 whole entry, looked up, the tested form may be a part): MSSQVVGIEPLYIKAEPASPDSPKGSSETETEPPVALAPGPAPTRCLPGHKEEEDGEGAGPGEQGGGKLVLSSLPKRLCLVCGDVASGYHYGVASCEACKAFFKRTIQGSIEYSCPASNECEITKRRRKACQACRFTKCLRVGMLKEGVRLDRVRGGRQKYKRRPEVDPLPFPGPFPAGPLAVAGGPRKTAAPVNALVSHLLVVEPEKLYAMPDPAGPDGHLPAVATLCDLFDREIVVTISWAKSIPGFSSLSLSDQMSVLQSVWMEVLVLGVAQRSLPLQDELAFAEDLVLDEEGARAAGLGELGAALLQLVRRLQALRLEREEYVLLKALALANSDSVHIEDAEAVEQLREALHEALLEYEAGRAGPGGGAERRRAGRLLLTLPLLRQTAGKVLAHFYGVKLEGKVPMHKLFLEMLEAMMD

c1ccc2cc3ccccc3cc2c1
outcome [1]: inactive
outcome [2]: inactive
outcome [3]: inactive
outcome [4]: inactive
outcome [5]: inactive
outcome [6]: inactive
outcome [7]: inactive
outcome [8]: inactive
outcome [9]: inactive
outcome [10]: inactive
outcome [11]: inactive
outcome [12]: inactive
outcome [13]: inactive
outcome [14]: inactive
outcome [15]: inactive
outcome [16]: inactive
outcome [17]: inactive
outcome [18]: inactive

CCCCCCOC(=O)CC(CC(=O)OCCCCCC)(OC(=O)CCC)C(=O)OCCCCCC
outcome [1]: inactive
outcome [2]: inactive
AC50 [3]: 0.922 µM (active)
outcome [4]: inactive
outcome [5]: inactive
outcome [6]: inactive
outcome [7]: inactive
outcome [8]: inactive
outcome [9]: inactive
outcome [10]: inactive
outcome [11]: inactive
outcome [12]: inactive
outcome [13]: inactive
outcome [14]: inactive
outcome [16]: inactive
outcome [17]: inactive
outcome [19]: inactive

Cn1cc[nH]c1=S
outcome [1]: inactive
outcome [2]: inactive
outcome [3]: inactive
outcome [4]: inactive
outcome [5]: inactive
outcome [6]: inactive
outcome [7]: inactive
outcome [8]: inactive
outcome [9]: inactive
outcome [10]: inactive
outcome [11]: inactive
outcome [12]: inactive
outcome [13]: inactive
outcome [14]: inactive
outcome [17]: inactive
outcome [19]: inactive

C=CN1CCCC1=O
outcome [1]: inactive
outcome [2]: inactive
outcome [3]: inactive
outcome [4]: inactive
outcome [5]: inactive
outcome [6]: inactive
outcome [7]: inactive
outcome [8]: inactive
outcome [9]: inactive
outcome [10]: inactive
outcome [11]: inactive
outcome [12]: inactive
outcome [13]: inactive
outcome [20]: inactive
outcome [15]: inactive
outcome [17]: inactive

CCn1nc(C)c2c1C(=O)NCC(c1ccc(O)cc1)=N2
outcome [1]: inactive
outcome [2]: inactive
outcome [3]: inactive
outcome [4]: inactive
outcome [6]: inactive
outcome [7]: inactive
AC50 [8]: 2.82 µM (active)
outcome [9]: inactive
outcome [10]: inactive
outcome [11]: inactive
outcome [12]: inactive
outcome [13]: inactive
outcome [14]: inactive
outcome [20]: inactive
outcome [15]: inactive
outcome [17]: inactive
outcome [19]: inactive

O=S(=O)(O)c1ccc(N=Nc2c(O)ccc3cc(S(=O)(=O)O)ccc23)cc1
outcome [1]: inactive
outcome [2]: inactive
outcome [3]: inactive
outcome [5]: inactive
outcome [6]: inactive
outcome [7]: inactive
outcome [8]: inactive
outcome [9]: inactive
outcome [10]: inactive
outcome [11]: inactive
outcome [12]: inactive
outcome [13]: inactive
outcome [14]: inactive
outcome [20]: inactive
outcome [15]: inactive
outcome [16]: inactive
outcome [17]: inactive
outcome [18]: inactive

C=CCc1cc(S(=O)(=O)c2ccc(O)c(CC=C)c2)ccc1O
outcome [1]: inactive
AC50 [2]: 33.4 µM (active)
AC50 [3]: 2.77 µM (active)
AC50 [4]: 8.96 µM (active)
AC50 [5]: 17.4 µM (active)
outcome [6]: inactive
outcome [7]: inactive
AC50 [8]: 9.26 µM (active)
outcome [9]: inactive
AC50 [10]: 33.4 µM (active)
AC50 [11]: 43.7 µM (active)
outcome [12]: inactive
outcome [13]: inactive
AC50 [14]: 9.12 µM (active)
AC50 [15]: 2.06 µM (active)
outcome [17]: inactive
outcome [18]: inactive
outcome [19]: inactive

c1ccc2ncccc2c1
outcome [1]: inactive
outcome [2]: inactive
outcome [3]: inactive
outcome [4]: inactive
outcome [5]: inactive
outcome [6]: inactive
outcome [7]: inactive
outcome [8]: inactive
outcome [9]: inactive
outcome [10]: inactive
outcome [11]: inactive
outcome [12]: inactive
outcome [13]: inactive
outcome [15]: inactive
outcome [17]: inactive
